Laboratory results: publication PMC5540273 (PLoS ONE, 2017)

Legend:
Settings in all cases: concentration: 1 μM,replicates: in singlicate; n = 1
PLK2 = tested on: PLK2
PLK3 = tested on: PLK3
PLK4 = tested on: PLK4
PRKCD = tested on: PRKCD
PRKCE = tested on: PRKCE
PRKCH = tested on: PRKCH
PRKCI = tested on: PRKCI
PRKCQ = tested on: PRKCQ
PRKD1 = tested on: PRKD1
PRKD2 = tested on: PRKD2
PRKD3 = tested on: PRKD3
PRKG1 = tested on: PRKG1
PRKG2 = tested on: PRKG2
PRKR = tested on: T1, PRKR
T1 construct: gene EIF2AK2

PRKX = tested on: PRKX
PRP4 = tested on: PRP4
QSK = tested on: QSK
RAF1 = tested on: RAF1
RET = tested on: RET
PYK2 = tested on: T2, PYK2
T2 construct: gene PTK2B
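Further: KINOMEscan kinase panel screen.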

| SMILES | %Inh (PLK2) [%] | %Inh (PLK3) [%] | %Inh (PLK4) [%] | %Inh (PRKCD) [%] | %Inh (PRKCE) [%] | %Inh (PRKCH) [%] | %Inh (PRKCI) [%] | %Inh (PRKCQ) [%] | %Inh (PRKD1) [%] | %Inh (PRKD2) [%] | %Inh (PRKD3) [%] | %Inh (PRKG1) [%] | %Inh (PRKG2) [%] | %Inh (PRKR) [%] | %Inh (PRKX) [%] | %Inh (PRP4) [%] | %Inh (QSK) [%] | %Inh (RAF1) [%] | %Inh (RET) [%] | %Inh (PYK2) [%] |
| --- | --- | --- | --- | --- | --- | --- | --- | --- | --- | --- | --- | --- | --- | --- | --- | --- | --- | --- | --- | --- |
| CN(c1ccccc1CNc1nc(Nc2ccc3c(c2)CC(=O)N3)ncc1C(F)(F)F)S(C)(=O)=O | 80 | 49 | 61 | 73 | 58 | 0 | 0 | 80 | 51 | 31 | 70 | 0 | 0 | 0 | 17 | 0 | 0 | 0 | 87 | – |
| COc1cc2c(Nc3ccc(NC(=O)c4ccccc4)cc3)ncnc2cc1OCCCN1CCOCC1 [GSK301329] | 0 | 0 | 36 | 6 | 0 | 0 | 0 | 9 | 0 | 4 | 0 | 0 | 21 | 0 | 22 | 0 | 18 | 1 | 79 | 0 |
| C[C@@H](Oc1cc(-n2cnc3cc(-c4ccncc4)ccc32)sc1C(N)=O)c1ccccc1Cl [GSK479719] | 99.5 | – | 29 | 0 | 18 | 12 | 0 | 2 | 0 | 0 | 16 | 3 | 2 | 0 | 2 | 14 | 9 | 13 | 36 | 13 |
| c1ccc(Oc2ccc(Nc3ccnc4ccc(-c5ccccn5)cc34)cc2)cc1 [GW407034] | 0 | 0 | 15 | 0 | 3 | 0 | 0 | 27 | 0 | 5 | 33 | 0 | 0 | 0 | 12 | 4 | 14 | 19 | 6 | 0 |
| CN1CCN(CCCNc2nccc(-c3c(-c4ccc(F)cc4)nn4cc(C(N)=O)ccc34)n2)CC1 [GW622475] | 0 | 0 | 10 | 29 | 14 | 22 | 41 | 42 | 65 | 67 | 89 | 6 | 0 | 2 | 8 | 0 | 30 | 35 | 38 | 9 |
| Cl.Cl.NC[C@H](CC1CCCCC1)NC(=O)c1ccc(-c2ccnc3[nH]ccc23)s1 [GSK1581428] | 0 | 0 | 41 | 100 | 98.5 | 100 | 22 | 95.3 | 91.8 | 96.7 | 96.2 | 99.9 | 99.2 | 13 | 97.9 | 81 | 9 | 0 | 38 | 41 |
| COC(=O)Nc1nc2cc(Oc3ccc(NC(=O)Nc4cc(C(F)(F)F)ccc4Cl)cc3)ccc2[nH]1.Cl [GW697465] | 0 | 0 | 0 | 0 | 11 | 7 | 0 | 6 | 0 | 1 | 9 | 2 | 0 | 0 | 15 | 43 | 9 | 89 | 100 | 24 |
| CS(=O)(=O)Nc1ccc(-c2ccnc3[nH]ccc23)cc1 [GSK993273] | 0 | 0 | 21 | 42 | 64 | 49 | 26 | 57 | 0 | 0 | 0 | 77 | 77 | 41 | 42 | 64 | 17 | 12 | 22 | 20 |
| Cc1cccc(-c2nc(Nc3ccncc3)c3sccc3n2)n1 [GW869641] | 20 | 13 | 23 | 20 | 40 | 21 | 32 | 0 | 99.3 | – | 90.7 | 7 | 14 | 54 | 0 | 0 | 24 | 4 | 31 | 20 |
| O=C(Nc1ccc(Oc2ccc3nc(NC(=O)C4CC4)cn3n2)c(F)c1)c1cccn(-c2ccccc2)c1=O | 0 | 0 | 0 | 0 | 0 | 0 | 28 | 0 | 0 | 9 | 0 | 30 | 1 | 0 | 0 | 0 | 0 | 87 | 99.9 | 19 |
| Cn1ccc2ncnc(Oc3ccc(NC(=O)Nc4ccnc(C(F)(F)F)c4)c(Cl)c3)c21 | 0 | 0 | 11 | 0 | 0 | 0 | 0 | 7 | 0 | 4 | 0 | 0 | 9 | 0 | 1 | 14 | 0 | 16 | 100 | 9 |
| CS(=O)c1ccc(-c2coc3ccc(-c4n[nH]c(=O)o4)cc23)cc1 (stereo not shown) | 4 | 6 | 34 | 24 | 7 | 0 | 8 | 2 | 0 | 4 | 0 | 4 | 0 | 20 | 0 | 14 | 0 | 20 | 12 | 4 |
| COc1cccc(C2=C(Nc3cccc(Cl)c3)C(=O)NC2=O)c1 [SB-341556] | 0 | 0 | 8 | 26 | 19 | 0 | 0 | 17 | 0 | 0 | 6 | 0 | 11 | 11 | 21 | 25 | 3 | 11 | 37 | 16 |
| Cc1nnc(-c2ccc3occ(-c4ccc(S(C)=O)cc4)c3n2)o1 (stereo not shown) | 0 | 0 | 0 | 0 | 0 | 4 | 0 | 0 | 22 | 0 | 0 | 0 | 0 | 56 | 0 | 16 | 0 | 14 | 0 | 2 |
| C[C@@H](Oc1cc(-n2cnc3ccc(-c4ccncc4)cc32)sc1C(N)=O)c1ccccc1Cl [GSK483724] | 99.3 | – | 0 | 8 | 29 | 33 | 40 | 33 | 0 | 0 | 27 | 0 | 0 | 0 | 33 | 23 | 0 | 11 | 22 | 0 |
| Cl.c1ccc(Oc2ccc(Nc3ccnc4cc(-c5ccc(CN6CCNCC6)o5)ccc34)cc2)nc1 [GW567142] | 0 | 0 | 16 | 0 | 0 | 0 | 20 | 0 | 24 | 3 | 19 | 0 | 0 | 0 | 20 | 13 | 0 | 0 | 20 | 0 |
| COC(=O)c1cccc(NC(=O)NC2CCN(c3ccnc(Nc4cc(OC)c(OC)c(OC)c4)n3)C2)c1 (stereo not shown) [GSK1379767] | 0 | 0 | 38 | 0 | 18 | 7 | 19 | 0 | 0 | 5 | 0 | 0 | 7 | 19 | 5 | 44 | 0 | 7 | 11 | 0 |
| C[C@@H](Oc1cc(-n2cnc3cc(-c4cnn(C)c4)ccc32)sc1C(N)=O)c1ccccc1Cl [GSK580432] | 99.5 | – | 64 | 23 | 1 | 0 | 46 | 35 | 0 | 0 | 0 | 17 | 2 | 0 | 0 | 81 | 42 | 13 | 90 | 0 |
| CSc1nccc(-c2c(-c3ccc(F)cc3)ncn2CCCN2CCOCC2)n1.Cl [SB-217146] | 28 | 44 | 5 | 8 | 38 | 0 | 14 | 0 | 0 | 1 | 0 | 0 | 0 | 0 | 0 | 0 | 5 | 0 | 2 | 5 |
| Cc1ccn2nc(-c3ccc(F)cc3)c(-c3ccncc3)c2c1.Cl [GW457859] | 0 | 0 | 2 | 0 | 14 | 8 | 18 | 8 | 17 | 20 | 30 | 0 | 19 | 12 | 21 | 28 | 0 | 15 | 4 | 0 |
| CC(=O)c1c(-c2ccncc2)[nH]c(-c2ccncc2)c1C [GW493036] | 0 | 0 | 0 | 0 | 25 | 13 | 0 | 0 | 2 | 15 | 100 | 75 | 73 | 0 | 0 | 22 | 0 | 41 | 26 | 0 |
